# According to PubChem BioAssay (NCATS):
# Inconclusive results are not listed. Calls of active or inactive are those of the source. Unless noted, the call rests on the fitted dose curve.
# Experiments:
# [1] = target: Lysosomal acid glucosylceramidase (Homo sapiens) (UniProt P04062); assay: Glucocerebrosidase-p2 (AID 348; in the data active means potency below about 10 µM; further: potency means the concentration at half of the fitted maximal effect); details: purified GBA, blue fluorogenic substrate, 40 min
# Outline: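 Normal human glucocerebrosidase (0.2 nM) with blue fluorogenic substrate (80 uM final) in citrate/phosphate pH 5.9 with 10mM sodium taurocholate, 0.01% tween-20; 40 min RT, NaOH/glycine stop; fluorescence Ex 365/Em 440; AC50 from a titration from 0.6 nM upwards.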
# [2] = AP1 Signaling Pathway (AID 357; active means well fitted curve in either direction with a large enough effect, not every such curve was filed as active;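 further: ME-180 reporter cells stimulated with EGF at its EC50 level; on the % scale 0 is the no-effect control and ±100 the full control effect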); details: ME-180 AP-1-bla reporter, EGF-induced, beta-lactamase ratio, 5 h; at 7.69 µM (top of the series) unless noted
# Outline: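 Read-out was the 460nm/530nm emission ratio (excitation 405nm) after CCF4 loading for 2.5 hours at room temperature. Cells carried an AP-1-driven beta-lactamase reporter, were stimulated with EC50 EGF plus compound for 5 hours, and AC50 values came from titrations.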
# [3] = target: Cytochrome P450 1A2 (Homo sapiens) (UniProt P05177); assay: p450-cyp1a2 (AID 410); details: recombinant CYP1A2, luciferin-ME demethylation, luminescence; series mostly up to 57 µM; further: potency means the concentration at half of the fitted maximal effect;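 on activity change, negative = inhibition: -100% = full effect of reference inhibitor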
# Outline: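 Luminescent demethylation readout: Luciferin-ME (100uM, equal to Km) turned over by 20nM CYP1A2 for 60 min at room temperature after NADPH regeneration addition, following 10 min compound preincubation. Normalization used 57 uM furafylline as full inhibition.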
# [4] = Stat Signaling Pathway (AID 446; active means well fitted curve in either direction with a large enough effect, not every such curve was filed as active;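 further: ME-180 cervical cancer cells given 40 pM IL-6 alongside compound; SIE-controlled beta-lactamase reporter measured as 460/530 nm FRET emission ratio; on the % scale 0 is the no-effect control and ±100 the full control effect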); details: ME-180 (cervical carcinoma) SIE beta-lactamase reporter, IL-6 stimulated, 5 h; at 7.69 µM (top of the series) unless noted
# Outline: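 Emission at 460 and 530 nm (excitation 405 nm) reports SIE-controlled beta-lactamase in ME-180 cells. Cells received compound with 40 pM IL-6 for 5 hrs at 37 C; data scaled between 300 pM IL-6 and 125 nM JAK-inhibitor controls.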
# [5] = target: Glucocorticoid receptor (Homo sapiens) (UniProt P04150); assay: GR-GFP Redistribution (AID 450;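 active means compounds whose dose series gives a full or clear partial fitted curve of increased nuclear translocation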; further: potency means the concentration at half of the fitted maximal effect); details: U2OS GR-GFP nuclear translocation, laser cytometry, 2 h
# [6] = target: Glucocorticoid receptor (Homo sapiens) (UniProt P04150); assay: GR-EFC Redistribution (AID 451); details: CHO-K1 GR-EFC translocation, beta-gal luminescence, 2 h; further: potency means the concentration at half of the fitted maximal effect
# Outline: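 CHO-K1 cells stably expressing nuclear-localized β-gal enzyme acceptor and GR fused C-terminally to the enzyme donor fragment; ligand-driven nuclear translocation restores β-gal by complementation. Compounds titrated up to 46 uM final, 2 h at 37 °C; luminescence read.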
# [7] = target: Mitogen-activated protein kinase 10 (Mus musculus) (UniProt Q61831); assay: JNK3 AlphaScreen Assay (AID 530; active means well fitted curve in either direction with a large enough effect, not every such curve was filed as active;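 further: kinase came from lysate of stimulated human HepG2 cells; signal reports phosphorylation of biotinylated GST-cJun 1-79 at Ser73 with 10 µM ATP; on the % scale 0 is the no-effect control and ±100 the full control effect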); details: JNK3 lysate, c-Jun phosphorylation; series mostly up to 57.1 µM
# Outline: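 Phosphorylation of biotinylated GST-cJun(1-79) at Ser73 is measured by AlphaScreen proximity luminescence. Enzyme is JNK3 in HepG2 lysates activated with interleukin-1beta and tumor necrosis factor alpha; ATP is 10 uM final.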
# [8] = target: Cytochrome P450 3A4 (Homo sapiens) (UniProt P08684); assay: qHTS Assay for Activators of Cytochrome P450 3A4 (AID 885; active means well fitted curve in the direction sought with a large enough effect; an effect the other way counts as inactive or inconclusive; further: nearly all actives have a fitted effect of over 65% in size); details: recombinant CYP3A4, Luciferin-PPXE luminescence, 60 min; series mostly up to 57.1 µM
# Outline: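 Activators are scored by enhanced luminescence from CYP3A4 conversion of luciferin-PPXE (25uM, equal to KM) to luciferin, after 60 min at RT with an NADPH-regenerating system.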
# [9] = Confirmation and Secondary Assay for Modulators of Hemoglobin Beta Chain Splicing at IVS2 654 locus (AID 910; active means well fitted curve in the direction sought with a large enough effect; an effect the other way counts as inactive or inconclusive;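 further: per-well total GFP intensity by laser scanning cytometry after 2-day treatment; % of control where 0% means no effect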); details: HeLa EGFP-654 splicing reporter, GFP fluorescence, 48 h; series mostly up to 38.3 µM
# Outline: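 HeLa cells stably carrying EGFP interrupted by mutant beta-globin IVS2-654 intron (CMV-driven) were treated with compound for 2 days at 37C; corrected splicing was scored as total peak GFP intensity per well (488 nm excitation, 500-520 nm emission).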
# [10] = Confirmation and Secondary Assay for Modulators of Hemoglobin Beta Chain Splicing at IVS2 705 locus (AID 930; active means well fitted curve in the direction sought with a large enough effect; an effect the other way counts as inactive or inconclusive;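 further: HeLa cells stably expressing the EGFP-705 splicing reporter; GFP fluorescence per well restored by corrected splicing of the IVS2-705 intron in EGFP; % of control where 0% means no effect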); details: HeLa EGFP-705 splicing reporter, GFP fluorescence, 48 h; series mostly up to 38.3 µM
# Outline: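 Stable HeLa line with EGFP disrupted by mutant beta-globin intron 2 (705). Overnight attachment, then 2 days of compound at 37C, 5% CO2. Signal: peak GFP intensity summed over objects 5-250 µm.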
# [11] = qHTS Assay for Lipid Storage Modulators (AID 1519); details: Drosophila S3 cells, BODIPY lipid droplet/cell ratio, laser cytometry, cells loaded with oleic acid; for activity change, negative = inhibition: at 57.5 µM (top of the series)
# Outline: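 Cells seeded at 5,000 per well were treated with compounds over a concentration series and loaded with oleic acid (400 uM, as added). Lipid droplet fluorescence (488 nm excitation, 500-530 nm channel) was read by laser-scanning cytometry and normalized to 20 uM Triacsin C.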
# [12] = Primary qHTS for small molecule stabilizers of the endoplasmic reticulum resident proteome: Secreted ER Calcium Modulated Protein (SERCaMP) assay (AID 1508630; active means well fitted curve in the direction sought with a large enough effect; an effect the other way counts as inactive or inconclusive; further: on the % scale 0 is the no-effect control and ±100 the full control effect); details: SH-SY5Y GLuc-SERCaMP (Gaussia luciferase released on ER calcium loss) secretion, thapsigargin, luminescence; series mostly up to 38.4 µM
# Outline: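 The SH-SY5Y reporter protocol was run at 3 concentrations up to 38.3 uM (primary) or 11 concentrations (follow-up): 16 h compound, 100 nM thapsigargin for 4 h, then extracellular luciferase luminescence.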
# [13] = target: 3',5'-cyclic-AMP phosphodiesterase 4B (Homo sapiens) (UniProt Q07343); assay: qHTS Assay for Inhibitors of PDE-IV (AID 607; active means well fitted activation curve with a large enough effect in the main read-out, with a control signal flat, not every such curve was filed as active; further: % of control where 0% means no effect); details: HEK293 ACTOne CNG channel cells, membrane potential fluorescence; series mostly up to 22.9 µM
# Outline: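 The readout is membrane depolarisation from a cAMP-sensing CNG channel, detected with a potential dye at ex 535/em 590. Cells were HEK293-derived (endogenous PDE-IV) at 1000 cells/well, titrated up to 22.9 uM final.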
# [14] = target: Ubiquitin carboxyl-terminal hydrolase 1 (Homo sapiens) (UniProt O94782); assay: Inhibitors of USP1/UAF1: Pilot qHTS (AID 504865; active means well fitted curve in the direction sought with a large enough effect; an effect the other way counts as inactive or inconclusive;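 further: rhodamine fluorescence freed from ubiquitin-rhodamine substrate followed over time; top concentration of the series differs between compounds; on the % scale 0 is the no-effect control and ±100 the full control effect; nearly all actives have a fitted effect of over 35% in size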); details: purified USP1/UAF1, Ub-rhodamine cleavage fluorescence; series mostly up to 54.9 µM
# Outline: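 USP1/UAF1 complex at 1 nM preincubated 15 min at room temperature with compound, then Ub-Rho substrate added at 150 nM final. Fluorescence (480/540 nm) read kinetically in 50 mM HEPES pH 7.8, 0.5 mM EDTA, 1 mM TCEP, 0.1 mg/ml BSA, 0.01% Tween-20.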
# [15] = target: Cytochrome P450 2C9 (Homo sapiens) (UniProt P11712); assay: qHTS Assay for Inhibitors and Substrates of Cytochrome P450 2C9 (AID 883; active means well fitted curve in the direction sought with a large enough effect; an effect the other way counts as inactive or inconclusive; further: potency means the concentration at half of the fitted maximal effect; nearly all actives have a fitted effect of over 60% in size); details: recombinant CYP2C9, luciferin-H luminescence, 60 min; series mostly up to 57.1 µM
# Outline: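 CYP2C9 deoxyluciferin hydroxylation, 37C, 60 min with NADPH regeneration; 10nM enzyme, 100uM Luciferin-H (KM). Glo detection reagent stopped reaction; luminescence normalized to sulphaphenazole (57uM) full inhibition.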
# [16] = target: Cytochrome P450 3A4 (Homo sapiens) (UniProt P08684); assay: qHTS Assay for Inhibitors and Substrates of Cytochrome P450 3A4 (AID 884; active means well fitted curve in the direction sought with a large enough effect; an effect the other way counts as inactive or inconclusive; further: on the % scale 0 is the no-effect control and ±100 the full control effect; nearly all actives have a fitted effect of over 50% in size); details: recombinant CYP3A4, Luciferin-PPXE luminescence; series mostly up to 57.1 µM
# Outline: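 Luminescent readout of luciferin produced by CYP3A4 (20 nM) dealkylation of Luciferin-PPXE, 25 uM (its KM). NADPH-driven reaction ran 60 min at RT after 10 min compound preincubation; data scaled to 57 uM ketoconazole as 100% inhibition.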
# [17] = target: Cytochrome P450 2D6 (Homo sapiens) (UniProt P10635); assay: qHTS Assay for Inhibitors and Substrates of Cytochrome P450 2D6 (AID 891; active means well fitted curve in the direction sought with a large enough effect; an effect the other way counts as inactive or inconclusive;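 further: luciferin methyl ether substrate demethylated by CYP2D6 with NADPH regeneration; on the % scale 0 is the no-effect control and ±100 the full control effect; nearly all actives have a fitted effect of over 60% in size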); details: recombinant CYP2D6, luciferin-ME EGE luminescence; series mostly up to 57.1 µM
# Outline: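 Luminescent read-out of luciferin formed by 5 nM human CYP2D6 demethylating 30 uM Luciferin-ME EGE (Km level) over 60 min at room temperature after NADPH regeneration addition. Data normalized to full inhibition by 1.43 uM quinidine.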
# [18] = measured here: cell count channel max response
# [19] = measured here: lipid channel max response
# Chain of Cytochrome P450 1A2 (Homo sapiens) (P05177 whole entry, looked up): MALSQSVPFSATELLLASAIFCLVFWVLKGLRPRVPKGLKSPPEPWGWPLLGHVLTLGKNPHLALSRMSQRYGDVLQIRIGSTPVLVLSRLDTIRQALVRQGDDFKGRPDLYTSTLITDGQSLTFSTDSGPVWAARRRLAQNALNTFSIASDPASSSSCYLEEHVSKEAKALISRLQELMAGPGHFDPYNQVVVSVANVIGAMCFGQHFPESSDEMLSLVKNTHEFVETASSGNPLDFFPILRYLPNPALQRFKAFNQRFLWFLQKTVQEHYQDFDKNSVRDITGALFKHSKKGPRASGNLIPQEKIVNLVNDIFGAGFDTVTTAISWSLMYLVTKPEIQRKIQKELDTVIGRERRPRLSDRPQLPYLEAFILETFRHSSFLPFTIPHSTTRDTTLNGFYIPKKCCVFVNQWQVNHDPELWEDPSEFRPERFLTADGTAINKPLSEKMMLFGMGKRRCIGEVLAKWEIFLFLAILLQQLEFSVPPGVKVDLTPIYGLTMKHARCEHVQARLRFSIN
# Chain of Lysosomal acid glucosylceramidase (Homo sapiens) (P04062 whole entry, looked up): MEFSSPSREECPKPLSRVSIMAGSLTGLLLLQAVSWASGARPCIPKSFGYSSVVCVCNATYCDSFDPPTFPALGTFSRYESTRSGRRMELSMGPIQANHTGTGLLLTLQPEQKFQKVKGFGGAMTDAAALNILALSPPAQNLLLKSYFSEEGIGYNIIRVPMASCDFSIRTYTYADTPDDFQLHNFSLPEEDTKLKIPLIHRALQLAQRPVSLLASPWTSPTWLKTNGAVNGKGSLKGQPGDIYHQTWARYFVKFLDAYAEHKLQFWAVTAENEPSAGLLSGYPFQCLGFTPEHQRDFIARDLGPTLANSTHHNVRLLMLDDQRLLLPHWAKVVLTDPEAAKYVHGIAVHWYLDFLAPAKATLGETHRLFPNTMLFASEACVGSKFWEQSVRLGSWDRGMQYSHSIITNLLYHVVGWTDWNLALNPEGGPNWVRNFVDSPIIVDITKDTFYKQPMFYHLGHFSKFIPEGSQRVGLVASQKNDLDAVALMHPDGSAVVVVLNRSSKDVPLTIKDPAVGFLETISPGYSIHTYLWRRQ
# Chain of 3',5'-cyclic-AMP phosphodiesterase 4B (Homo sapiens) (Q07343 whole entry, looked up): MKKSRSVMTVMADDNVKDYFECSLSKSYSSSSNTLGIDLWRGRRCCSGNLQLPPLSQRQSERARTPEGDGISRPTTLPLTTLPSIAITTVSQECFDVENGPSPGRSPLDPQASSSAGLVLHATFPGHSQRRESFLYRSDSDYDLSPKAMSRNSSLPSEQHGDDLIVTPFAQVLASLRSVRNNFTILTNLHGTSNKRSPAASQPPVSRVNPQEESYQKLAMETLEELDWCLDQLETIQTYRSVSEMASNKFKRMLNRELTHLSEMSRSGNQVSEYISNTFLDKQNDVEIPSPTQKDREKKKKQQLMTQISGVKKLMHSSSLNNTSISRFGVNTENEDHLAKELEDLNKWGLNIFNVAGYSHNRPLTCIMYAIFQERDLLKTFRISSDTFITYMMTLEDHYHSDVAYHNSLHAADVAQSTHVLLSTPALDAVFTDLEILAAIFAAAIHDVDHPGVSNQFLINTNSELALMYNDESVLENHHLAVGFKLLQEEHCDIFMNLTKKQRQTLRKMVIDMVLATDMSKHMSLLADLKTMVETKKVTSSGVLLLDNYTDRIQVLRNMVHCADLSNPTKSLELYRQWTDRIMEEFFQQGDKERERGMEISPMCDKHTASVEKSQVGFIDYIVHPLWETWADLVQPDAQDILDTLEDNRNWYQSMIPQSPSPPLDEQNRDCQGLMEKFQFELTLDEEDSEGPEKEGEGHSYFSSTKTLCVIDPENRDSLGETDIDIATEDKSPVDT
# Chain of Cytochrome P450 3A4 (Homo sapiens) (P08684 whole entry, looked up): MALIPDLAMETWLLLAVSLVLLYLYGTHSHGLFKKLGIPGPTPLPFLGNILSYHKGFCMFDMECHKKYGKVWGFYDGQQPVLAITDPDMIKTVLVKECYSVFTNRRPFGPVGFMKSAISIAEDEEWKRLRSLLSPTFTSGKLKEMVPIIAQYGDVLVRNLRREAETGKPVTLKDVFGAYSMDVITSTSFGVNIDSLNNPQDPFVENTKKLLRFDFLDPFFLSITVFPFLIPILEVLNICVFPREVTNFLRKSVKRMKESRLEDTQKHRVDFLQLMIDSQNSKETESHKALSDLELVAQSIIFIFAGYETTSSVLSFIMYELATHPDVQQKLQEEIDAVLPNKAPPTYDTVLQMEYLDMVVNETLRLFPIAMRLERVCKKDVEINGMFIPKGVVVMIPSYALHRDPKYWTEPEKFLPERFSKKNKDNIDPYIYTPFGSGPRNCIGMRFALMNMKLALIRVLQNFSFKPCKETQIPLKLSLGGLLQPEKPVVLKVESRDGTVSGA
# Chain of Glucocorticoid receptor (Homo sapiens) (P04150 whole entry, looked up, the tested form may be a part): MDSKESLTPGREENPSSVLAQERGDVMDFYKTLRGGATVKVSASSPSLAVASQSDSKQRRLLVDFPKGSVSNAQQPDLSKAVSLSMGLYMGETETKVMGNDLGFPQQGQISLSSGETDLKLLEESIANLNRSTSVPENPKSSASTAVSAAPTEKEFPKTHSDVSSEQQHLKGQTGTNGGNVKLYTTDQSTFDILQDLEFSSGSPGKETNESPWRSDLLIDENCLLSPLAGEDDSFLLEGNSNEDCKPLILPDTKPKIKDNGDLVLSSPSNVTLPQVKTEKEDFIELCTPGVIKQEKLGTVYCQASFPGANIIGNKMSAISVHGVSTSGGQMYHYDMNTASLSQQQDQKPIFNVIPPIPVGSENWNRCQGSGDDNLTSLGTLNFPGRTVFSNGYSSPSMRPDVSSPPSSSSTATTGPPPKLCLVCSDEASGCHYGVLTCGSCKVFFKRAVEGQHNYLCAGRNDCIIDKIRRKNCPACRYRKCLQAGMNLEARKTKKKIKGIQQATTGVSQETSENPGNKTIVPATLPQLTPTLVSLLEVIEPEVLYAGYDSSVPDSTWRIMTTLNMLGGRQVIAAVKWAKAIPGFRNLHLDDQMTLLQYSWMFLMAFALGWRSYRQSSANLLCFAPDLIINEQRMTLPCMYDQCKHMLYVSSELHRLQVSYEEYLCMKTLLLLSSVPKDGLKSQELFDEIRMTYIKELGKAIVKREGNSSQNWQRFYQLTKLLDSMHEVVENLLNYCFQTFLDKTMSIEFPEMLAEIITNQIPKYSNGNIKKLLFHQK
# Chain of Ubiquitin carboxyl-terminal hydrolase 1 (Homo sapiens) (O94782 whole entry, looked up): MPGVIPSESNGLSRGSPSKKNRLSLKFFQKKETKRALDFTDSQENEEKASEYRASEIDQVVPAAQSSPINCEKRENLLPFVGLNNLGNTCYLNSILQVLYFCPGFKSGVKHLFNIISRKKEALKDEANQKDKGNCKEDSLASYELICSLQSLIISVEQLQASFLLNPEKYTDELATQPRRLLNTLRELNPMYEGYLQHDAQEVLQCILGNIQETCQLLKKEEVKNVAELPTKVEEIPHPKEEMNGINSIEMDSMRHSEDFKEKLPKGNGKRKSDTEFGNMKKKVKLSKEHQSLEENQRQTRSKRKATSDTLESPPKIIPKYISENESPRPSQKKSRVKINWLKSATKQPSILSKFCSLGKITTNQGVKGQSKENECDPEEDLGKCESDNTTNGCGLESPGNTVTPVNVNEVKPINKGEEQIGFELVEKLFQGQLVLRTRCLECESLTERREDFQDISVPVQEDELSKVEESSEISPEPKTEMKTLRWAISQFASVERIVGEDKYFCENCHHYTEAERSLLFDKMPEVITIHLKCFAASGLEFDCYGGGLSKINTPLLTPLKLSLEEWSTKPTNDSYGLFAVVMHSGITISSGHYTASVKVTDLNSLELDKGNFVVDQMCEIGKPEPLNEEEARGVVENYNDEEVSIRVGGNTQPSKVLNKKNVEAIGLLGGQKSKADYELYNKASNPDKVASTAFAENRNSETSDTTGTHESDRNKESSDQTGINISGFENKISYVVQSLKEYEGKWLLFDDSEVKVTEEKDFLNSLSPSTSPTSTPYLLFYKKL
# Chain of Cytochrome P450 2D6 (Homo sapiens) (P10635 whole entry, looked up): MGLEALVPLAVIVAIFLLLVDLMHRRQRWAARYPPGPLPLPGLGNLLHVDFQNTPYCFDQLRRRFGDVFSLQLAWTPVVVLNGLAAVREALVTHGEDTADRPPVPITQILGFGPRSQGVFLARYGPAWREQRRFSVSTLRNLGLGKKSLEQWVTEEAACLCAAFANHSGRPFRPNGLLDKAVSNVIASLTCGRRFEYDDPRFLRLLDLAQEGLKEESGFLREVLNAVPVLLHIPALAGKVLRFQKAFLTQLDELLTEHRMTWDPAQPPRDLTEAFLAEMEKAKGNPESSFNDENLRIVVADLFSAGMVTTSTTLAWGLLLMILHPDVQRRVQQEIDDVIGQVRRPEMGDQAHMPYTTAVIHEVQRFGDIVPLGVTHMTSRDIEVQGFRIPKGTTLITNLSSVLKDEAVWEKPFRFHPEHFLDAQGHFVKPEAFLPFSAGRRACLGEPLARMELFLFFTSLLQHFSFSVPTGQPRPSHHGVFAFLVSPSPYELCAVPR
# Chain of Cytochrome P450 2C9 (Homo sapiens) (P11712 whole entry, looked up): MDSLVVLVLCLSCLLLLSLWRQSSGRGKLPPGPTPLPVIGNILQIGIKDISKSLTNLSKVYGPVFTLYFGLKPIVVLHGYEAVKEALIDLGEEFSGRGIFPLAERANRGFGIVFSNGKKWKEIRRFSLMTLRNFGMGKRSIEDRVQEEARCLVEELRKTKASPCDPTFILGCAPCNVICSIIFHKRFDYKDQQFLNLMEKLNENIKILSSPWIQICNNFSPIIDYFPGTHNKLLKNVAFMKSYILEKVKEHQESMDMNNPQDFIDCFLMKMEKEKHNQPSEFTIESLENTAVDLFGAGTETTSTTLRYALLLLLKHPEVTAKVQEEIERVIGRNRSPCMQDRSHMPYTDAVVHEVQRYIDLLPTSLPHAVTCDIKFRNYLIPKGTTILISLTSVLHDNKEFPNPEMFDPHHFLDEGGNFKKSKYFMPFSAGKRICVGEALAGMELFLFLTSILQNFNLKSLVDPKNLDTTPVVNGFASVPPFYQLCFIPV
SMILES,Potency [1],"activity change, negative = inhibition [2]",Potency [3],"activity, negative = inhibition [4]",Potency [5],Potency [6],Potency [7],Potency [8],Potency [9],outcome [10],"activity change, negative = inhibition [11]","max response [11, 18] [%]","max response [11, 19] [%]",outcome [12],Potency [13],Potency [14],Potency [15],Potency [16],Potency [17]
COc1ccccc1CNc1nc(-c2ccccc2CN(C)C)nc2ccccc12,> 11.4 µM (inactive),16.7% (inactive),0.794 µM (active),-12.4% (inactive),> 46 µM (inactive),> 46 µM (inactive),inactive,inactive,inactive,inactive,3.53% (inactive),-19.9,-15.9,inactive,–,–,–,–,–
COc1ccc(C(=O)N2CCC3(CCN(Cc4ccccc4OC)CC3)CC2)cc1,> 11.4 µM (inactive),-0.655% (inactive),inactive,-4.81% (inactive),–,> 46 µM (inactive),inactive,–,–,–,2.01% (inactive),10.3,16.6,inactive,inactive,–,–,–,–
CN(C)Cc1ccccc1-c1cncnc1NCc1cccs1,> 11.4 µM (inactive),8.74% (inactive),25.1 µM (active),-5.04% (inactive),> 46 µM (inactive),> 46 µM (inactive),inactive,inactive,inactive,–,5.02% (inactive),16.5,25.4,inactive,inactive,inactive,–,–,–
O=C(c1ccncc1)N1CCC2(CC1)CCN(c1ccccn1)CC2,> 11.4 µM (inactive),8.14% (inactive),12.6 µM (active),-1.09% (inactive),–,> 46 µM (inactive),inactive,–,–,–,6.99% (inactive),10.7,20.3,inactive,inactive,–,–,–,–
CN1CCCC2(CCN(C(=O)c3cccc(F)c3)CC2)C1,> 11.4 µM (inactive),-7.14% (inactive),31.6 µM (active),6.64% (inactive),–,> 46 µM (inactive),inactive,–,–,–,0.413% (inactive),7.52,10.1,inactive,inactive,–,20 µM (active),inactive,inactive
COCC(=O)N1CCC2(CC1)CCN(c1cccc(-c3ccccc3)c1)CC2,> 11.4 µM (inactive),-4.83% (inactive),5.01 µM (active),-8.32% (inactive),–,> 46 µM (inactive),inactive,–,–,–,-0.758% (inactive),-9.9,-7.13,inactive,inactive,–,–,–,–
CC(C)CN1CCC2(CC1)CCN(C(=O)c1cnccn1)CC2,> 11.4 µM (inactive),-3.54% (inactive),inactive,3.68% (inactive),–,> 46 µM (inactive),inactive,–,–,–,-2.81% (inactive),-8.95,-8.33,inactive,inactive,–,–,–,–
